Inconclusive results are not listed. A number with no mark means an inactive call. The source made the active and inactive calls. Calls follow the shape of the dose curve; as a rule, active = well fitted inhibition curve with a large enough effect; inconclusive = small, poorly fitted or top-dose-only effect; inactive = no such curve, though single readings can be large or run the other way.
experiment: Acumen qHTS Assay for Inhibitors of the mTORC1 Signaling Pathway in WT MEF Cells: Hit Validation; conditions: Acumen imaging; series mostly up to 37.3 µM; activity change, negative = inhibition: at the top concentration; also: nearly all actives have a fitted effect of over 60% in size;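 as to activity change, negative = inhibition: phospho-rpS6 Ser235/236 immunofluorescence normalised to propidium iodide cell stain; percent of cells above a cutoff set by 7.5 nM rapamycin treated wells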
In short: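 Read-out is immunofluorescent phospho-rpS6 (Ser235/236) normalised to PI-stained cell number, reported as % active cells using a 7.5 nM rapamycin threshold. Cells: WT or Tsc2-/-, p53-/- MEFs, compound-exposed 24 h at 37C; PI count also tracks viability.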
Potency is read from the fitted curve at half-maximal effect.

| SMILES | Potency | activity change, negative = inhibition |
| --- | --- | --- |
| CCOC(=O)c1ccc(NC(=O)c2nc(S(=O)(=O)Cc3ccccc3)ncc2Cl)cc1 | 6.56 µM (active) | – |
| COc1cc(C(=O)NC(c2ccccc2Cl)c2cc(Cl)c3cccnc3c2O)cc(OC)c1OC (stereo not given) | – | -10.6% |
| COc1ccc(-n2ncc3c(NCCCOC(C)C)ncnc32)cc1 | – | -9.78% |
| Cc1oc2c(cc(NS(=O)(=O)c3ccc(C(C)C)cc3)c3ccccc32)c1C(=O)OCc1ccccc1 | – | -26% |
| COc1cc(C)ccc1OCCn1c(-c2ccc(Cl)cc2)nc2ccccc2c1=O | – | 25.2% |
| O=S(=O)(NCc1nc2cccnc2n1Cc1ccccc1Cl)c1ccc(F)c(Cl)c1 | – | -18.5% |
| CCc1ccc(NC(=O)Cn2c(=O)n(-c3ccc(OC)cc3)c(=O)c3ccc(C(=O)NCc4ccc(C)cc4)cc32)cc1 | 10.4 µM (active) | – |
| COc1ccc(Cn2c(C(=O)O)c(CNCc3ccc(SC)cc3)c3ccc(OC)cc32)cc1 | – | -3.13% |
| CCOc1ccc(Nc2nc(-c3cccc(Cl)c3)c3c(n2)-c2ccccc2OC3)cc1 | – | -3.01% |
| CCCCN(C)CCNC(=O)c1cc2c(=O)n(C)c3ccccc3c2n1C | – | 16.9% |
| CCC(C)NC(=O)c1sc2nc(C)c(C(=O)Nc3ccc(C)cc3C)c(-c3ccc(Cl)cc3)c2c1N (stereo not given) | – | 13.2% |
| CCCCN1C(=O)C(O)(c2c(C)[nH]c3ccccc23)c2cc(Br)ccc21 (stereo not given) | – | -22% |
| Cc1cccc(NC(=O)c2c(N)sc3c2CCC(C)C3)c1 (stereo not given) | – | -17.2% |
| CC(C)c1ccc(C2Sc3ccccc3NC3=C2C(=O)c2ccccc23)cc1 (stereo not given) | – | -17.9% |
| CC(C)N(C(=O)Cn1cc(S(=O)(=O)Cc2ccc(Cl)cc2)c2ccccc21)C(C)C | – | -3.05% |
| Cc1ccc(NC(=O)c2c(C)oc3ccc(O)c(CN(C)Cc4ccccc4)c23)c(C)c1 | – | 18.5% |
| CCn1c(=O)sc2cc(NS(=O)(=O)c3ccc(F)c(C)c3)ccc21 | – | -13.4% |
| O=C(CN1C(=O)C(c2ccc(F)cc2)=NC12CCCCCC2)Nc1ccccc1Cl | – | 6.65% |
| COC(=O)c1ccccc1NC(=O)c1nc(S(=O)(=O)Cc2cccc(C)c2)ncc1Cl | 5.21 µM (active) | – |
| O=C(Cn1c(=O)c2ccccc2n(CC(=O)Nc2ccc(Cl)cc2)c1=O)NCCc1ccccc1 | 14.7 µM (active) | – |

| SMILES | Potency | activity change, negative = inhibition |
| --- | --- | --- |
| CC1=Nc2cc(C(=O)NC3CCCC3)ccc2Sc2ccc(Cl)cc21 | 0.826 µM (active) | – |
| COc1ccc(S(=O)(=O)NCCc2sc3nc(-c4ccc(C)cc4)nn3c2C)cc1F | – | -14% |
| COc1cc(Br)ccc1C1C(C(=O)Nc2ccc(C)cc2C)=C(C)Nc2nnnn21 (stereo not given) | – | -23.5% |
| CCc1ccc(CN(Cc2ccco2)C(=O)c2cc(-c3ccc(C)c(F)c3)on2)cc1 | – | 46.8% |
| COC(=O)c1ccccc1NC(=O)CSc1n[nH]c(CC(C)C)n1 | – | 3.82% |
| CCOc1ccc(-c2cnc(NCc3ccc(C(F)(F)F)cc3)n2C)cc1 | – | -3.05% |
| CCOC(=O)c1c(NC(=O)c2ccc(S(=O)(=O)N(CCOC)CCOC)cc2)sc2c1CC(C)(C)NC2(C)C | 3.29 µM (active) | – |
| COc1ccc(S(=O)(=O)NCCc2csc3nc(-c4ccc(Cl)cc4)nn23)cc1C | – | 0.763% |
| Cc1oc(-c2ccccc2F)nc1Cn1c(SCc2cccc(Cl)c2)nc2ccncc21 | – | 1.59% |
| Cc1ccc(C)c(NC(=O)c2nc(S(=O)(=O)Cc3ccc(F)cc3)ncc2Cl)c1 | 2.33 µM (active) | – |
| COc1cccc(C2CC(=O)Nc3cc4c(cc32)OCCO4)c1OC (stereo not given) | – | 10.7% |
| COCCCNC(=O)c1ccc(CSc2nc3cccnc3n2Cc2ccc(OC)cc2)cc1 | – | -10.2% |
| COc1cc(CN(C(=O)COc2ccc(C)c(C)c2)c2ccccn2)cc(OC)c1OC | – | -74.2% |
| O=C(NCC1CCN(Cc2cccc(Cl)c2)CC1)Nc1ccc(F)c(Cl)c1 | – | 30.7% |
| Cc1ccc(C)c(NC(=O)Nc2cc3c(cc2N2CCCCC2)n(C)c(=O)n3C)c1 | – | -3.45% |
| CCOc1ccc(NC(=O)CN2C(=O)C(c3ccc(Cl)cc3)=NC2(C)C)cc1 | – | 39% |
| CC(C)(C)c1ccc(S(=O)(=O)N2CCC(c3ccncc3)CC2)cc1 | – | -12.2% |
| CCN1CCOC(=O)C1CC(=O)Nc1ccc(Br)cc1 (stereo not given) | – | 11.3% |
| CCOc1ccc(CCNCc2c(C(=O)O)n(Cc3ccc(C)cc3)c3cc(OC)ccc23)cc1 | – | -1.53% |
| Cc1cccc(-n2cnc3cc(C(=O)NC4CCCCCC4)ccc32)c1 | 5.21 µM (active) | – |
